High-throughput results deposited in PubChem by National Center for Advancing Translational Sciences (NCATS).
Rows were chosen to be rich in hits. Some 19% of all compounds tested hit in one or more screens of this group.
ELG1 DNA repair = ELG1-dependent DNA repair inhibition; Potency, µM (top dose mostly 46.1 µM), inactives show at the top dose activity change, negative = inhibition, hits mostly inhibitors; HEK293T ELG1-luciferase reporter, luminescence, 16 h; DNA damage induced by 5-fluorouridine; actives 2.3% (n = 330,000); AID 504467; further: potency means the concentration at half of the fitted maximal effect; nearly all actives have a fitted effect of over 55% in size
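DMSO vehicle served as the neutral condition. Each well held 2,000 cells given 5-fluorouridine plus compound; after 16 hr at 37 °C/5% CO2, ONE-Glo was added and luciferase measured 30 min later.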
TDP1 cell CPT = DT40-hTDP1 cell growth loss with CPT; chicken DT40 Tdp1-/-;hTDP1 cells + 20 nM CPT, ATP luminescence, 48 h; Potency, µM (highest dose often 46.2 µM), for inactives: top-dose activity change, negative = growth inhibition, usual class: inhibitors; actives 12% (n = 420,000); AID 686979; further: potency means the concentration at half of the fitted maximal effect; nearly all actives have a fitted effect of over 55% in size
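Cell growth measured by CellTiter-Glo luminescence after a minimum 48 h, 37 C compound exposure with 20 nM CPT in Tdp1-knockout DT40 cells stably expressing hTDP1, seeded 400/well; qHTS titration format.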
HT1080NT lethal = kills 2HG-producing HT-1080-NT fibrosarcoma cells; AID 686970; actives 1.6% (n = 360,000); Potency, µM (top dose mostly 46.1 µM), inactives show at the highest dose activity, negative = less viability, hits mostly cytotoxic; HT-1080-NT fibrosarcoma viability, CellTiter-Glo ATP luminescence, 48 h;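 further: NT is the 2HG producing partner of a matched IDH1 knockdown line; potency means the concentration at half of the fitted maximal effect; 0% = DMSO-treated cells and -100% = media-only wells without cells; nearly all actives have a fitted effect of over 55% in size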
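Read-out is CellTiter-Glo luminescence after 10 minutes at room temperature, following 48 hours' compound treatment of HT-1080-NT cells (750 cells/well, RPMI, 5% FBS, 37 degrees C).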
IL-1B inflam inh = inflammasome signaling inhibition, IL-1 beta readout; THP-1 LPS/ATP IL-1B secretion, AlphaLISA, 16 h; active compounds read low; activity change, % at 57.5 µM; actives 4.7% (n = 360,000); in the data active means activity change below about -50%; inconclusive means mostly about -30% to -49%
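THP-1 cells pretreated 1 hr with compounds (up to 57.5 uM final), then stimulated with LPS (250 ng/mL final) plus ATP (1.25 mM final); secreted IL-1B measured by AlphaLISA after 16 hr, decreased signal indicating inhibition.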
HT1080 IDH1KD tx = HT-1080 IDH1 knockdown cell toxicity (counter line); AID 686971; Potency, µM (doses to about 46.1 µM), without a hit: at the top dose activity, negative = toxicity, actives largely listed as cytotoxic; HT-1080 IDH1 knockdown viability, ATP luminescence, 48 h; actives 2% (n = 360,000);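 further: potency means the concentration at half of the fitted maximal effect; 0% = DMSO wells and -100% = cell-free medium wells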
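After a 2 h attachment period, IDH1KD HT-1080 cells took pin-transferred compound for 48 h at 37 °C; ATP-based luminescence after 10 min room-temperature reagent incubation reported viability.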
TDP1 cell noCPT = qHTS for Inhibitors of human tyrosyl-DNA phosphodiesterase 1 (TDP1): qHTS in cells in absence of CPT; DT40 Tdp1-/- hTDP1 cells, no CPT, ATP luminescence, 48 h; Potency, µM (titrated, usually from 46.2 µM), without a hit: at the top dose activity change, negative = growth inhibition, hits mostly inhibitors; actives 15% (n = 420,000); further: potency means the concentration at half of the fitted maximal effect; nearly all actives have a fitted effect of over 55% in size
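A cellular qHTS used chicken DT40 cells lacking endogenous Tdp1 but carrying stably transfected human TDP1. Compounds were applied without camptothecin, and cell growth kinetics were judged by ATP-dependent luminescence after ≥48 hr.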
* = called active by the depositor; ? = inconclusive; . = not tested or not shown; [ ] = dose if it differs, or a comment. Unless noted, the call rests on the fitted dose curve; in most records, active means well fitted curve in the direction sought with a large enough effect; inconclusive means small, poorly fitted or top-dose-only effect, or another doubt; inactive means no such curve, though single readings can be large; an effect the other way counts as inactive or inconclusive. Unless noted, on the % scale 0 is the no-effect control and ±100 the full control effect.

SMILES | ELG1 DNA repair | TDP1 cell CPT | HT1080NT lethal | IL-1B inflam inh | HT1080 IDH1KD tx | TDP1 cell noCPT
COc1cc(NCCC(=O)c2cccs2)c(OC)cc1Cl | -23.6% | 3.66µM* | -7.0% | -8.9 | -10.8% | 4.61µM*
Cc1ccccc1Cn1ccc(NC(=O)c2cnn3c2NC(c2ccccc2)CC3C(F)(F)F)n1 (stereo unspecified) | ? | ? | ? | -66.1* | ? | ?
COC(=O)C1=C(C)NC(C)=C(C(=O)OC)C1C(=O)OCc1nnc(-c2ccccc2Cl)o1 | ? | ? | 1.1% | 23.6 | -0.5% | ?
Cc1ccccc1Nc1nc(N)nc(CCl)n1 | ? | 20.6µM* | 1.16µM* | -93.6* | 14.6µM* | 23.1µM*
C=CCN(CC=C)S(=O)(=O)c1ccc(NC(=S)NC(=O)C2CC2)cc1 | ? | 23.1µM* | ? | 7.0 | ? | 13µM*
C=CCc1ccccc1OCCSc1nc2ccc([N+](=O)[O-])cc2s1 | 12.2% | ? | -6.2% | -23.4 | 3.5% | ?
Cn1nc(-c2ccccc2F)c2cc(C(=O)N3CCN(c4ccccc4F)CC3)sc21 | . | 4.11µM* | . | . | . | 7.31µM*
O=[N+]([O-])c1ccc(Oc2ccc(C(F)(F)F)cn2)cc1 | -5.1% | 4.9% | 14.6% | -29.8 | 21.5% | 3.6%
CCCCN(CCC(=O)O)c1ccc(/C=C/c2ccnc3ccccc23)cc1 | . | 5.62µM* | . | . | . | 15.8µM*
O=C(c1ccc(Cl)c(S(=O)(=O)NCc2ccco2)c1)N1CCN(c2ccccc2F)CC1 | ? | ? | ? | 3.2 | ? | ?
CCN(CC)S(=O)(=O)c1cccc(C(=O)NC(C(=O)Nc2nnc(C3CC3)s2)C(C)C)c1 (stereo unspecified) | ? | -5.4% | -11.5% | 0.3 | -3.5% | ?
CC(=O)Oc1ccc(C(=O)Nc2cccc(NC(=O)c3ccco3)c2)cc1 | 1.6% | -6.3% | -2.0% | -7.9 | -16.2% | -26.4%
COc1ccc(C2=NOC(C(=O)N3CCN(c4ccccc4OC)CC3)C2)cc1 (stereo unspecified) | ? | 16.4µM* | 13.5% | 20.4 | -0.4% | 23.1µM*
O=C(CSCc1ccccc1)N/N=C/c1cc2c(cc1Br)OCO2 | ? | -73.9% | -24.9% | 0.0 | ? | 18.4µM*
COc1cc2sc3ccc(C#CC4(O)CCCCC4)cc3c(=O)c2cc1OC | . | ? | -22.9% | 0.0 | ? | 16.4µM*
Cc1cccc(C)c1NC(=S)N/N=C/c1ccccc1C(=O)O | 13.0% | 3.5% | 6.7% | 1.4 | 12.4% | 2.1%
CCCC(=O)Oc1c(Sc2ccc(Cl)cc2)c(C)nn1-c1ccccc1 | . | 20.6µM* | . | . | . | 20.6µM*
O=C(Nc1ccc(Br)cn1)c1ccc(Cl)s1 | ? | ? | -21.4% | -4.7 | -8.2% | 18.4µM*
Cc1cc(C)cc(SCc2noc(C(=O)NCc3ccccc3)c2C(=O)NCc2ccccc2)c1 | -4.4% | ? | 1.5% | 24.9 | -0.7% | ?
O=C(NCc1ccccc1OC(F)(F)F)C1CCC(=O)N(Cc2ccccn2)C1 (stereo unspecified) | -5.4% | 16.4µM* | 8.4% | 13.9 | 5.9% | ?
CC(C)[C@H](NC(=O)CCCn1nnc2ccccc2c1=O)C(=O)O | ? | -1.7% | -1.3% | -73.5* | 9.5% | -0.1%
OC(Br)C(O)C(O)N1CCCc2ccccc21 (stereo unspecified) | . | -2.3% | . | . | . | -7.3%
COc1cc(CN2C[C@@H](CO)O[C@@H](n3cnc4c(N(C)C)ncnc43)C2)cc(OC)c1OC | . | -17.0% | 0.0% | 0.0 | -1.5% | -1.1%
Cc1ccc(NC(=O)NNC(=O)Cn2nc(-c3ccccc3)c(-c3ccccc3)c(C#N)c2=O)cc1 | -13.7% | ? | 4.61µM* | 73.5 | 5.17µM* | ?
NS(=O)(=O)c1ccc(N/N=C/c2cn(-c3ccccc3)nc2-c2cccs2)cc1 | -0.3% | 5.17µM* | 23.1µM* | -60.7* | 20.6µM* | 2.91µM*
SMILES | ELG1 DNA repair | TDP1 cell CPT | HT1080NT lethal | IL-1B inflam inh | HT1080 IDH1KD tx | TDP1 cell noCPT
O=C1[C@@H](Oc2ccccc2)[C@@H](c2cccnc2)N1c1ccccc1 | ? | 20.6µM* | ? | -5.3 | 20.6µM* | 18.4µM*
COC(=O)C(CCSC)NC(=O)Cn1ncc2c([nH]c3ccccc32)c1=O (stereo unspecified) | . | 11.0% | . | . | . | -6.6%
Cc1cc(S(=O)(=O)C(CNC(=O)COc2ccc(Cl)cc2)c2cccs2)ccc1F (stereo unspecified) | . | 2.59µM* | . | . | . | ?
Cc1ccccc1Cn1c2ccccc2c2cnn(CC(=O)NCC(C)c3ccccc3)c(=O)c21 (stereo unspecified) | . | ? | . | . | . | -43.6%
O=C(c1cc(COc2cccc3cnccc23)on1)N1CCC(c2ccccc2Cl)C1 (stereo unspecified) | ? | 23.1µM* | ? | -1.2 | -21.5% | 18.4µM*
O=C1c2cccc3cccc(c23)C(=O)N1CC1CCN(S(=O)(=O)c2ccc(F)cc2)CC1 | 20.6µM* | ? | ? | -7.4 | 10.2% | 11.6µM*
Cc1nc(Nc2ccc(Cl)cc2)cc(-c2ccccc2)n1 | . | 23.1µM* | . | . | . | -102.6%
CC(=O)c1ccc(NC(=O)COC(=O)/C=C/c2cccs2)cc1 | 3.0% | ? | 4.1% | -0.3 | -1.2% | ?
CN1CCN(C2(CNC(=O)c3ccc([N+](=O)[O-])cc3)CCCCC2)CC1 | . | -7.0% | . | . | . | -1.4%
CCOC(=O)Cn1cc(C#N)c2ccccc21 | 10.8% | -0.5% | -16.4% | -7.9 | -13.5% | -3.0%
CCOc1ccc(NC(=O)Cn2c(=O)cc(C)c3c(C)nn(C)c32)cc1 | . | 20.6µM* | . | . | . | 8.2µM*
CCN(CC)S(=O)(=O)c1ccc(C)c(NC(=O)/C=C/c2cccs2)c1 | 16.4µM* | 20.6µM* | 6.8% | ? | 1.4% | 13µM*
COc1ccccc1C1C2=C(N=C3SCC(=O)N31)c1ccccc1CC2 (stereo unspecified) | -18.4% | ? | 7.5% | -1.2 | 2.4%[9.24 µM] | ?
O=C(CC(c1ccccc1)c1ccccc1O)NCCc1ccccc1 (stereo unspecified) | -11.9% | -2.7% | -8.4% | -51.2* | -0.1% | ?
Cc1ccc(-n2cccn2)c(CN2CCCC(C(=O)c3ccc4c(c3)OCO4)C2)c1 (stereo unspecified) | ? | ? | -15.3% | -59.6* | ? | ?
OCC1(Cc2ccc(Cl)cc2)CCN(CC2CC=CCC2)CC1 (stereo unspecified) | -0.2% | 29.1µM* | -14.0% | -61.7* | ? | ?
CC(C)(C)c1cnnn1-c1ccc(/C=N/Nc2ccc([N+](=O)[O-])cc2)cc1 | ? | 18.4µM* | -9.4% | -13.7 | -16.9% | 13µM*
Cc1c(C(=O)NCCO)[n+](=O)c2ccccc2n1[O-] | . | 5.6% | . | . | . | -17.9%
